Reference: ChEMBL document CHEMBL2218924, “A broad activity screen in support of a chemogenomic map for kinase signalling research and drug discovery” (Biochem J, 2013)

What was measured:
[1] = molecular target: T1, Dual specificity mitogen-activated protein kinase kinase 6 (Homo sapiens) (UniProt P52564); details: at 1 µM
T1 sequence (whole entry): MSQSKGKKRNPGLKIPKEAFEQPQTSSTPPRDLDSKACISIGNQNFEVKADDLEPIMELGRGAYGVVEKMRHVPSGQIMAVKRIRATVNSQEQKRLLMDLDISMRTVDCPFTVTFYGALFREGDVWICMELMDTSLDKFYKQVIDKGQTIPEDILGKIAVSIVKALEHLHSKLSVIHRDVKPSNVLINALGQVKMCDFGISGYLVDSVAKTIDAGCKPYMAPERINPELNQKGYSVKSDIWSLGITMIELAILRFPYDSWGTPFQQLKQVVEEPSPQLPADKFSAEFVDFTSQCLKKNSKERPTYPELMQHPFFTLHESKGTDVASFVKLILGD

[2] = molecular target: T1, Dual specificity mitogen-activated protein kinase kinase 6 (Homo sapiens); details: at 10 µM
[3] = molecular target: T2, Dual specificity mitogen-activated protein kinase kinase 7 (Homo sapiens) (UniProt O14733); details: at 1 µM
T2 sequence (whole entry): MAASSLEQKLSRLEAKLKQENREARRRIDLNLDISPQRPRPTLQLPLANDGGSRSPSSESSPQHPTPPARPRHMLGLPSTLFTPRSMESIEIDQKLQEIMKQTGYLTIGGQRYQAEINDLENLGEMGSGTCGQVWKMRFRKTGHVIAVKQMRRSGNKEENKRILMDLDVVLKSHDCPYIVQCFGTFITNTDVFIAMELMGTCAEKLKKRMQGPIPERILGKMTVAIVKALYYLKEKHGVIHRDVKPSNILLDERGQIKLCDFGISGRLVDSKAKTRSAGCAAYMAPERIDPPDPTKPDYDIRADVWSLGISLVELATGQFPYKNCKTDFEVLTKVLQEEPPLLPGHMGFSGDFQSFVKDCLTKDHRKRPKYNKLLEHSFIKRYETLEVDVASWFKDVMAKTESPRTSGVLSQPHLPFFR

[4] = molecular target: T2, Dual specificity mitogen-activated protein kinase kinase 7 (Homo sapiens); details: at 10 µM
[5] = molecular target: Myosin light chain kinase, smooth muscle (Homo sapiens) (UniProt Q15746); details: at 1 µM
[6] = molecular target: Myosin light chain kinase, smooth muscle (Homo sapiens) (UniProt Q15746); details: at 10 µM
[7] = molecular target: Mitogen-activated protein kinase kinase kinase 9 (Homo sapiens) (UniProt P80192); details: at 1 µM
[8] = molecular target: Mitogen-activated protein kinase kinase kinase 9 (Homo sapiens) (UniProt P80192); details: at 10 µM
[9] = molecular target: Ribosomal protein S6 kinase alpha-4 (Homo sapiens) (UniProt O75676); details: at 1 µM
[10] = molecular target: Ribosomal protein S6 kinase alpha-4 (Homo sapiens) (UniProt O75676); details: at 10 µM
[11] = molecular target: SRSF protein kinase 3 (Homo sapiens) (UniProt Q9UPE1); details: at 1 µM
[12] = molecular target: T3, Serine/threonine-protein kinase 4 (Homo sapiens) (UniProt Q13043); details: at 1 µM
T3 sequence (whole entry): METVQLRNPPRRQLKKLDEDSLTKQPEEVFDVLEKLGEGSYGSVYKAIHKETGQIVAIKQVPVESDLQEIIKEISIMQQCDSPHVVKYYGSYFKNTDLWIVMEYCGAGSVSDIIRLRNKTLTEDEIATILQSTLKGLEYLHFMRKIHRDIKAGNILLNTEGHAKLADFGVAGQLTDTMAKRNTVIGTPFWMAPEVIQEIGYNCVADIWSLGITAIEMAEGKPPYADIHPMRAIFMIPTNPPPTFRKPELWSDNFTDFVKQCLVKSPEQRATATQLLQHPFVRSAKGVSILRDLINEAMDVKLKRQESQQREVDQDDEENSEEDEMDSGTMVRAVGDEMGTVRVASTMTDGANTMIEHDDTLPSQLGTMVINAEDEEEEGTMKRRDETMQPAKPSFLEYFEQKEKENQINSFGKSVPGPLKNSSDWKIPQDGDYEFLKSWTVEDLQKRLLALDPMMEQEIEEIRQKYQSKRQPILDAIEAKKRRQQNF

[13] = molecular target: T3, Serine/threonine-protein kinase 4 (Homo sapiens); details: at 10 µM
[14] = molecular target: Serine/threonine-protein kinase MRCK alpha (Homo sapiens) (UniProt Q5VT25); details: at 10 µM
[15] = molecular target: Serine/threonine-protein kinase MRCK beta (Homo sapiens) (UniProt Q9Y5S2); details: at 1 µM
[16] = molecular target: Serine/threonine-protein kinase MRCK beta (Homo sapiens) (UniProt Q9Y5S2); details: at 10 µM
[17] = molecular target: Ribosomal protein S6 kinase alpha-5 (Homo sapiens) (UniProt O75582); details: at 10 µM
[18] = molecular target: SRSF protein kinase 3 (Homo sapiens) (UniProt Q9UPE1); details: at 10 µM
[19] = molecular target: Serine/threonine-protein kinase MRCK alpha (Homo sapiens) (UniProt Q5VT25); details: at 1 µM
[20] = molecular target: Ribosomal protein S6 kinase alpha-5 (Homo sapiens) (UniProt O75582); details: at 1 µM

Chain of Serine/threonine-protein kinase MRCK alpha (Homo sapiens) (Q5VT25 whole entry): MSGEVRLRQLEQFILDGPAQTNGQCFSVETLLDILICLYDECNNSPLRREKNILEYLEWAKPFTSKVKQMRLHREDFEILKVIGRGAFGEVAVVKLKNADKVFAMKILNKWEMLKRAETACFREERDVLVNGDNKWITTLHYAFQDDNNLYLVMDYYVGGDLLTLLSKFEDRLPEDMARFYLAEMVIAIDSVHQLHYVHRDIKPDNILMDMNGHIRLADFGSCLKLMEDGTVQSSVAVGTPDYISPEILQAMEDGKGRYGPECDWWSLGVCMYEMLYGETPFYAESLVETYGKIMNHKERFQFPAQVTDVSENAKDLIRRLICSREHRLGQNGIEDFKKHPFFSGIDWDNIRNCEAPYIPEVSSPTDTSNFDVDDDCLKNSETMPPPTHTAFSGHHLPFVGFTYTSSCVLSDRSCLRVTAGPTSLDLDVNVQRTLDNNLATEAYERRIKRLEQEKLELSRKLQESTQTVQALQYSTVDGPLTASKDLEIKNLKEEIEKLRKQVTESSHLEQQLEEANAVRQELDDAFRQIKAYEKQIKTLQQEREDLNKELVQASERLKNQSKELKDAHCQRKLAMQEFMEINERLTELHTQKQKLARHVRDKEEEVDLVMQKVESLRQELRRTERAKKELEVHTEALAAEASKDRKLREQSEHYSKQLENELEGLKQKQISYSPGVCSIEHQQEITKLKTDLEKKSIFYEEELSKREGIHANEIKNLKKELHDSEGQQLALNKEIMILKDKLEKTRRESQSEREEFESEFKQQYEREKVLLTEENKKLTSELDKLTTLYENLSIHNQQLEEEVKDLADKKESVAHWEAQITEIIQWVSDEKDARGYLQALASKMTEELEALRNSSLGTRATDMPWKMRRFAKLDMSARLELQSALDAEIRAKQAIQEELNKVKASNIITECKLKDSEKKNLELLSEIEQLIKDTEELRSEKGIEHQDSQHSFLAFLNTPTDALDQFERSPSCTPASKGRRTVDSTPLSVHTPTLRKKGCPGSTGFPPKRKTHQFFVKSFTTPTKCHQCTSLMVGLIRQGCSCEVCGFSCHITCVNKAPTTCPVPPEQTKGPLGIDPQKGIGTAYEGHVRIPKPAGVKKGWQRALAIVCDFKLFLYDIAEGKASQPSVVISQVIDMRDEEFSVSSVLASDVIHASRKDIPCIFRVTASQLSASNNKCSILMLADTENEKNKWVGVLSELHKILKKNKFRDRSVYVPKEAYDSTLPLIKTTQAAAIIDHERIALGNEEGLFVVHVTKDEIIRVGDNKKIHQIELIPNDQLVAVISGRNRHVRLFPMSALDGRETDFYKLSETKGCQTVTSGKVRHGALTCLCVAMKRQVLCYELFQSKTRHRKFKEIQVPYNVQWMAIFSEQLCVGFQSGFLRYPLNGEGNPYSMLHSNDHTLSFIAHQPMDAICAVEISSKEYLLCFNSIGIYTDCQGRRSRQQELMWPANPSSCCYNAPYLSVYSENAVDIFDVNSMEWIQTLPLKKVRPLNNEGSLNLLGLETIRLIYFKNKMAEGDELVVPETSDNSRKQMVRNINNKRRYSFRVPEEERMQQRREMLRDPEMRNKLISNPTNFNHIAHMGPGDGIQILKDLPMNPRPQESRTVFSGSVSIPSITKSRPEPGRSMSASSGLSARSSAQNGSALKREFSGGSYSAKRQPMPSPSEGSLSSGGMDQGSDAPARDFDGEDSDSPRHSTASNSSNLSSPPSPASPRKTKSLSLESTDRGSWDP
Chain of Serine/threonine-protein kinase MRCK beta (Homo sapiens) (Q9Y5S2 whole entry): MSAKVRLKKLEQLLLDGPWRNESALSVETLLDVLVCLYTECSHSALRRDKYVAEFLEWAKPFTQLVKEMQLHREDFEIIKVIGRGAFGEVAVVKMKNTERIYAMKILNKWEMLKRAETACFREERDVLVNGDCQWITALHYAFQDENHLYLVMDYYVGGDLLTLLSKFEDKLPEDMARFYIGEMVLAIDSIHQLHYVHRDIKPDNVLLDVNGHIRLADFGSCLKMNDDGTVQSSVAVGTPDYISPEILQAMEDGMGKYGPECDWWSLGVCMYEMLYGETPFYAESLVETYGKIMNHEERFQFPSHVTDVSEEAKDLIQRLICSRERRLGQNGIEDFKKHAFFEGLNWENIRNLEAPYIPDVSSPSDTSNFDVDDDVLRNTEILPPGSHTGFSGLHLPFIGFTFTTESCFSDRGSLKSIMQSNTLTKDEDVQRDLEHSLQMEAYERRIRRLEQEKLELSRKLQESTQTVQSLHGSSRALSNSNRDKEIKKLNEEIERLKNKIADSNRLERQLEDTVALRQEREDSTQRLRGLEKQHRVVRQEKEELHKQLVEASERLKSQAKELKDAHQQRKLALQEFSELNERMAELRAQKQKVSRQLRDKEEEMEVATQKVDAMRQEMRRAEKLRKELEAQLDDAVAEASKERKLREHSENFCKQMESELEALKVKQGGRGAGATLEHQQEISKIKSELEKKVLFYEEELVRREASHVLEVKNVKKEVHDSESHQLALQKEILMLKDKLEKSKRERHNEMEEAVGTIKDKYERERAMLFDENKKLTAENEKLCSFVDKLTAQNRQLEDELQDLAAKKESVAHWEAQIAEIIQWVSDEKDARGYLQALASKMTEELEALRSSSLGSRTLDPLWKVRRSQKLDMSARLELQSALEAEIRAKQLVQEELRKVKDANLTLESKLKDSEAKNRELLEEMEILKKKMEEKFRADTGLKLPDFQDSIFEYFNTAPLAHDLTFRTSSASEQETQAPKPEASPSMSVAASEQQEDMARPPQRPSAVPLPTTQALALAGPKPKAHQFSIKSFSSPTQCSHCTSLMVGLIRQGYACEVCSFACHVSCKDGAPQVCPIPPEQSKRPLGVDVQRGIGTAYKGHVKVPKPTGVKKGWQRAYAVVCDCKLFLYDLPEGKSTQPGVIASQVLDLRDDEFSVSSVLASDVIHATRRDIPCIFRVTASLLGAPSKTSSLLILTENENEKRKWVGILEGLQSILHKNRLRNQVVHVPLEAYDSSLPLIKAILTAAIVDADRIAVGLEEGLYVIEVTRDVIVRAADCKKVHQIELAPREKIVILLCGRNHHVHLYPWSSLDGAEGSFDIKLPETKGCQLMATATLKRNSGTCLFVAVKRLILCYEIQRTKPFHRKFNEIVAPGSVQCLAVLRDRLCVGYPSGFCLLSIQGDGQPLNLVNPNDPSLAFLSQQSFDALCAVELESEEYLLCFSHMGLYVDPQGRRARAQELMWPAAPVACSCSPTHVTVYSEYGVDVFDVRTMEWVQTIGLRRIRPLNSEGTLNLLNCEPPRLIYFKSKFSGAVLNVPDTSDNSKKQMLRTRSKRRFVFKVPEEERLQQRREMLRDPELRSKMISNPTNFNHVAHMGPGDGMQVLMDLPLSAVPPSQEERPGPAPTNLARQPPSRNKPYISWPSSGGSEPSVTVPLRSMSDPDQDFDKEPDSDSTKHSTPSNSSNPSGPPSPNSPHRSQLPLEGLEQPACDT
Chain of SRSF protein kinase 3 (Homo sapiens) (Q9UPE1 whole entry): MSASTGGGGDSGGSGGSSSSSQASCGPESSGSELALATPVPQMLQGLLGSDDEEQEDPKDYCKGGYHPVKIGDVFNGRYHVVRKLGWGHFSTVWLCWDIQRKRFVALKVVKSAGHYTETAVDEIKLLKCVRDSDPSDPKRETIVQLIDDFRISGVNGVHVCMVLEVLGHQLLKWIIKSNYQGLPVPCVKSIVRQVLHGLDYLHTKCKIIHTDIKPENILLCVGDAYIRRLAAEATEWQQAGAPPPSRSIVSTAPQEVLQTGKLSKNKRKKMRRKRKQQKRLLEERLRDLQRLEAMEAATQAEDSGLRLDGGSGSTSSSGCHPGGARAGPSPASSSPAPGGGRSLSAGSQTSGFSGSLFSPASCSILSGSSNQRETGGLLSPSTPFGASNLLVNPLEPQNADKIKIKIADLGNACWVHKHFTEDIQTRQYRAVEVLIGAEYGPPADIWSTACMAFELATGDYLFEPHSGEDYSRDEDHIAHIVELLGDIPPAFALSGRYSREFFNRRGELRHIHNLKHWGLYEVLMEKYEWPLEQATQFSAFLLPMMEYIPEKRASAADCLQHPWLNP
Chain of Ribosomal protein S6 kinase alpha-5 (Homo sapiens) (O75582 whole entry, looked up): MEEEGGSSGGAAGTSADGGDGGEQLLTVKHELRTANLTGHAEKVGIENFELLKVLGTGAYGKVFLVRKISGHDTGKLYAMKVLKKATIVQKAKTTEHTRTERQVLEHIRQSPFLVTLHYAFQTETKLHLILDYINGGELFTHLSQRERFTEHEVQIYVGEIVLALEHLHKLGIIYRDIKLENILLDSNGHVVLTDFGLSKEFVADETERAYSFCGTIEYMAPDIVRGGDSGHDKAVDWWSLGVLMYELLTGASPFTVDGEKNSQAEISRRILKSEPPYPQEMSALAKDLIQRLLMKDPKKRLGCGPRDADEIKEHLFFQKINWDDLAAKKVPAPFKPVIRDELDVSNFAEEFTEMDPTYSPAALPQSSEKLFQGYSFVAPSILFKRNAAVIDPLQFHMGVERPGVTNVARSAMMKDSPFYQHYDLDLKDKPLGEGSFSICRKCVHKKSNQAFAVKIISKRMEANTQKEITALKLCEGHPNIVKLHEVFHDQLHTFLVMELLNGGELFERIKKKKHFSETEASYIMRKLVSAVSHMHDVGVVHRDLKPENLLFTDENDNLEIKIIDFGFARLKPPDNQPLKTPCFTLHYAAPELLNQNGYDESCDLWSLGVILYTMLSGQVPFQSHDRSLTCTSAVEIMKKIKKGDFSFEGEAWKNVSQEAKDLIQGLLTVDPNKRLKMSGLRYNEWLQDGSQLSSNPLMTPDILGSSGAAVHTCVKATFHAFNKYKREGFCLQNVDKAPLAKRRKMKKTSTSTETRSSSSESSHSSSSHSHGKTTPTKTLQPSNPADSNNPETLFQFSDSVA

Structure (SMILES)	residual activity [1] [%]	residual activity [2] [%]	residual activity [3] [%]	residual activity [4] [%]	residual activity [5] [%]	residual activity [6] [%]	residual activity [7] [%]	residual activity [8] [%]	residual activity [9] [%]	residual activity [10] [%]	residual activity [11] [%]	residual activity [12] [%]	residual activity [13] [%]	residual activity [14] [%]	residual activity [15] [%]	residual activity [16] [%]	residual activity [17] [%]	residual activity [18] [%]	residual activity [19] [%]	residual activity [20] [%]
CC(C)(C)c1nc2c3ccc(F)cc3c3c(=O)[nH]ccc3c2[nH]1	39	41	69	35	2	4	9	21	36	44	79	8	10							
N#C/C(=C\c1ccc(O)c(O)c1)C(=O)NCc1ccccc1	89	101	83	68	101	100			86	74				87	87	82	57	88		
NCCNc1ncc(C(N)=O)c(Nc2cccc(C(F)(F)F)c2)n1	18	6	73	38	67	55	30	4	81	81	108			105			77	75	104	112
Nc1ncnc2c1c(-c1ccc(Oc3ccccc3)cc1)cn2C1CCCC1	85	89	95	79	63	45			83	59	106	76	48	118	90	69	67	96	107	126
COc1ccc(-c2cnc3c(-c4ccsc4)cnn3c2)cc1	73		74	86					95	95				99			94			
CN(C)S(=O)(=O)c1ccc2c(c1)/C(=C/c1cc3c([nH]1)CCCC3)C(=O)N2	91		82	95		88	84	64		94	98	23	2				125	77		115
O=C1NC(=O)C(c2c[nH]c3ccccc23)=C1c1c[nH]c2ccccc12			126	117	61	15	43	8	49	6		41	7				19	35		73
Cn1sc(=O)n(Cc2ccccc2)c1=O					90	91	92	88	96	85				92	73	81			98	
CCOC(=O)c1c(C)[nH]c(/C=C2\C(=O)Nc3ccccc32)c1C	85		84	85	90	78	43	39	87	91	95				91	83	97	90		
O=C(Nc1ccc(Cl)cc1)c1ccccc1NCc1ccncc1							99			101										
O=C(c1cc2cc(O)ccc2[nH]1)c1cc2cc(O)ccc2[nH]1	112		113	63	70	35	16	4	67	27		39	14	78	77	82				
COc1cc2c(cc1OC)-c1n[nH]c(Nc3cccc(F)c3)c1C2			109	131	73	60					114	83	73	129		100		66	116	
Cc1cc(C)c(/C=C2\C(=O)Nc3ccccc32)[nH]1	60	76			32	39			61	39	99	51	20		99					
CCCCc1c(-c2ccc(OC)cc2)[nH]c2nccnc12	128	80			104	83	16	19			102	71	40	88	103		117	87		111
Nc1nc(Nc2ccc(S(N)(=O)=O)cc2)nn1C(=O)c1c(F)cccc1F			104		78	22	16	1			75	25	2					33		
O=C1Nc2ccccc2/C1=C\c1c(Cl)[nH]c2ccccc12				77		11		62		59		51	63				71			100
Oc1cccc(-c2nc(N3CCOCC3)c3oc4ncccc4c3n2)c1	91				71	72	90	99				97	97	91	91	85	90	92	97	130
COc1ccc(Cl)cc1NC(=O)Nc1cc(C)nc2ccccc12			87	99	83	71	91	100		95		93	79		87	76				

Structure (SMILES)	residual activity [1] [%]	residual activity [2] [%]	residual activity [3] [%]	residual activity [4] [%]	residual activity [5] [%]	residual activity [6] [%]	residual activity [7] [%]	residual activity [8] [%]	residual activity [9] [%]	residual activity [10] [%]	residual activity [11] [%]	residual activity [12] [%]	residual activity [13] [%]	residual activity [14] [%]	residual activity [15] [%]	residual activity [16] [%]	residual activity [17] [%]	residual activity [18] [%]	residual activity [19] [%]	residual activity [20] [%]
CCCC(=O)Oc1ccc2[nH]c(C(=O)c3cc4ccccc4[nH]3)cc2c1	99		104	81	90	97	80	88	94	99		94	103	102	92	79	103	88	102	
Nc1nccc(-c2c(-c3ccc(F)cc3)ncn2C2CCNCC2)n1	80	3				82		48												
Nc1ncnc2[nH]nc(Nc3ccc(F)cc3)c12		74			100	78	60	12	92	74	98	72		106	95	106	97	76	117	117
COc1ccc(CNC(=O)Nc2ncc([N+](=O)[O-])s2)cc1						76						108	105	104			129		118	114
CCOc1nc(NC(=O)Cc2cc(OC)ccc2OC)cc(N)c1C#N		62	11	4		78						80								
NC(=O)c1cccc(-c2cc(Nc3ccc(OC(F)(F)F)cc3)ncn2)c1	144	95			88		95	87						145						
CN([C@@H](Cc1ccc(OS(=O)(=O)c2cccc3cnccc23)cc1)C(=O)N1CCN(c2ccccc2)CC1)S(=O)(=O)c1cccc2cnccc12		124			100	72					100									
O=C1C(Cl)=C(N2C(=O)CCC2=O)C(=O)c2ccccc21			67	78		75	96	91	96	91	98	76		94	100	97	123	98		101
CCCCc1c(-c2ccc(O)cc2)[nH]c2nccnc12	87	73			100	83	16	15	90	85		61	42							
O=c1cc(N2CCOCC2)oc2c(-c3ccccc3)cccc12	72			76												65				
CC(C)N(CCC(=O)c1ccc2ccccc2c1)Cc1ccccc1				38	81	83	86					87	84		82	77	123	85		126
COc1cc2ncnc(Nc3cccc(Cl)c3)c2cc1OC	47	26			64	28	76	21			104		74	111	102	104	102	22	107	103
O=S(=O)(NCCNC/C=C/c1ccc(Br)cc1)c1cccc2cnccc12		69				63		74	9	2						66	3			19
COc1ccc2c(c1)c(C1=C(c3c[nH]c4ccccc34)C(=O)NC1=O)cn2CCCN(C)C	110			104	51	15	63	15	39	5		64	25	80	80	41	4	52	74	37
COc1cc2nccc(Oc3ccc(NC(=O)Nc4cc(C)on4)c(Cl)c3)c2cc1OC	49	21			66	61		61					56	102			80			107
O=C1NC(=O)C(c2cn(CCCn3ccnc3)c3ccccc23)=C1Nc1ccccc1			102	121	53	23	16	5	22	4	100	41	13			41	6	67		39
O=S(=O)(c1cccc2cnccc12)N1CCCNCC1		81	85					84	58	21							41			
CC(C)c1nn(-c2c(Cl)cccc2Cl)c2nc(Cc3ccc(OCCO)cc3)[nH]c(=O)c12		90	84	77	105	99	86	48	94	84	87	80	68	102	97	83	91	76	106	128
